Most compounds without a hit are left out; they make up all but 12% or so of the library.
ROMK primary = ROMK potassium channel modulators, primary screen, cell-based, thallium flux, MLSMR library; Tet-inducible ROMK, thallium flux fluorescence; actives lie on both sides; B-score at 10 µM; 130,000 tested, 2% active; ATP-sensitive inward rectifier potassium channel 1 (Homo sapiens), P48048;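 active = signal ratio slope over the read window, or its plate-corrected B-score, at least 3 SD from the plate mean, either direction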;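 note: B-score of the F/F0 ratio slope over 7 to 12 s after thallium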
WT yeast gro inh = growth inhibition of WT strain, primary screen, mitochondrial fusion inhibitor project, WT and mutant strains, chemical genetic | 190,000 tested, 2.1% active | mitochondrial fusion phenotypic screen | inhibition, % at 10 µM; in the data active = inhibition above about 58%; tested in S. cerevisiae
KCC2 mod = KCC2 cotransporter modulators, thallium flux, primary screen, cell-based, HEK293 KCC2, FluoZin-2 fluorescence, MLSMR. Solute carrier family 12 member 5 (Homo sapiens), Q9H2X9. KCC2 cells, thallium flux FluoZin-2 fluorescence. B-score of Tl+ flux slope (higher = more flux/activation; lower = inhibition) at 10 µM. 190,000 tested, 2.2% active;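 active = thallium flux slope and its plate-corrected score both differing from the plate sample mean at a set confidence after two filtering rounds, in either direction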;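 note: slope of fluorescence scaled to starting intensity during 10 to 20 s after thallium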
Target sequence (Q9H2X9 whole entry, looked up): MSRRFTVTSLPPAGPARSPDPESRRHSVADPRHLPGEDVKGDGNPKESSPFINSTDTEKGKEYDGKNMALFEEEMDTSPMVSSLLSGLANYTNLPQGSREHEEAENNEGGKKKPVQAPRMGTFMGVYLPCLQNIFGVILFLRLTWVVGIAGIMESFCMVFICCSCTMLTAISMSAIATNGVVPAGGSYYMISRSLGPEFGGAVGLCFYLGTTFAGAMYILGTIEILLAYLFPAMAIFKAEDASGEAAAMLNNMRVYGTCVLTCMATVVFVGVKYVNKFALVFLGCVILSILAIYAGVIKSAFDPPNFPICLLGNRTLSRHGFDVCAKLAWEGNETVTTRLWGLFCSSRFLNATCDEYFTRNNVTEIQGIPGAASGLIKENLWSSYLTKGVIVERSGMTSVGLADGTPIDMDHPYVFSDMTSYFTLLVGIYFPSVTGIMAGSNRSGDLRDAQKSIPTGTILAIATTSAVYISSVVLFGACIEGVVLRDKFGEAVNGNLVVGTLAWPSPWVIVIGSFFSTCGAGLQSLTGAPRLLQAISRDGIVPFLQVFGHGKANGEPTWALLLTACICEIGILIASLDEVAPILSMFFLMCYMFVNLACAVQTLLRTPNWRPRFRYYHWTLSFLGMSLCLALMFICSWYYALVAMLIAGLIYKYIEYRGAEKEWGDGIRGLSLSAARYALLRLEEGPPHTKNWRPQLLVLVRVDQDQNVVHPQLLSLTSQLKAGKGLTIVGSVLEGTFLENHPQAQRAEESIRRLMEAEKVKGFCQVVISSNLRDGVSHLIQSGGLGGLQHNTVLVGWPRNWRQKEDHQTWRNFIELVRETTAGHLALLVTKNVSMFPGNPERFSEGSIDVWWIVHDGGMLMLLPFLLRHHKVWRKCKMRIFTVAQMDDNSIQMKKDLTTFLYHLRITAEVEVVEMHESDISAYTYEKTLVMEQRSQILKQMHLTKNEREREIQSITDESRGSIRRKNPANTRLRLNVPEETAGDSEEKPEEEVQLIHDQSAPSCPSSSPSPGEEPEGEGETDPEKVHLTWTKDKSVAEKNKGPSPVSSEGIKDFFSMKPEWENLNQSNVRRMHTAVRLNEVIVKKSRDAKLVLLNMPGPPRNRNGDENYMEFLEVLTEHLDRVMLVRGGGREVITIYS
Calpain2 inh = inhibitors of pig calpain II, primary screen, biochemical, fluorogenic peptide substrate, 1536-well | purified calpain II, 30 min | inhibition, % at 16 µM | 220,000 tested, 0.37% active;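 active = inhibition above about 50%, limit read from the data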
Lmaj promast = Leishmania major promastigote growth inhibition, primary screen. Leishmania major promastigotes, resazurin fluorescence viability. 200,000 tested, 9% active. inhibition, % at 10 µM; in the data active = inhibition above about 50%;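 note: promastigotes grown with compound for 44 hours at 28 °C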
Numbers without * were called inactive; nt = no result given.

SMILES	ROMK primary	WT yeast gro inh	KCC2 mod	Calpain2 inh	Lmaj promast
CCCCSc1nc(C(=O)O)cc(=O)[nH]1	nt	nt	0.394	-6.4	nt
CC(C)n1cc(/C=N\NC(=O)c2cc3c(ccc4ccccc43)o2)c2ccccc21	nt	5.0	nt	-261.5	97.1*
CC(=O)Oc1c(C)cc(Cl)cc1C(=O)Nc1ccc([N+](=O)[O-])cc1Cl	-1.4	85.2*	0.224	-14.5	8.1
CCNC(=O)N1c2ccc(OCC)cc2C(C)=CC1(C)C	nt	11.7	0.425	-5.1	11.1
CC(C)(NC(=O)N1CCCC1)c1cccc(C(C)(C)NC(=O)N2CCCC2)c1	nt	9.8	0.59	-6.2	-2.1
COc1ccccc1COCC(O)CN(Cc1ccco1)Cc1ccccc1O (stereo not drawn)	-1.55	23.7	-0.651	37.9	82.1*
Cc1ccc(/C=C/C(=O)Nc2sc(C)c(C)c2C(=O)OC(C)C)o1	0.198	-6.5	0.607	-151.9	50.8*
CCCn1cnc2sc(CC)cc2c1=O	-1.33	-8.1	nt	-9.4	-8.0
C=CCSc1nnc(-c2sc(-c3ccccc3)nc2C)n1C	nt	-7.7	nt	-212.7	1.6
COc1cc(-c2[nH]ncc2CN2CCCC2c2nonc2C)cc(OC)c1OC (stereo not drawn)	0.0581	15.5	1.64	25.7	-1.2
CCOC(=O)c1c(NC(=O)CCC(=O)O)sc2c1CCCCC2	-0.0471	-23.2	-2.01	-8.6	-5.7
CCOC(=O)c1c(NC(=O)CSc2nnc(-c3ccccc3C)n2C)sc(C(C)=O)c1C	-2.18	-14.1	-1.9	-100.4	73.3*
COc1ccccc1C1(CC(=O)Nc2nccs2)CCOC(C(C)C)C1 (stereo not drawn)	-0.696	5.9	nt	2.4	84.9*
Cc1onc(-c2ccccc2Cl)c1C(=O)N1CCc2ccccc2C1	-1.08	4.2	-0.533	10.3	96.3*
Cc1ccc2ccc(C(Nc3ccccn3)c3ccccc3)c(O)c2n1 (stereo not drawn)	nt	-11.9	1.12	-17.9	99.6*
CCOC(=O)c1ccc(S(=O)(=O)N2CCN(CC(=O)NC(=O)NC3CCCCC3)CC2)cc1	nt	10.2	0.00438	-33.3	-6.8
O=C(C1CCCCC1)N(Cc1ccccc1)c1ccccn1	nt	84.1*	-0.495	-4.3	-4.2
Cc1cc(C)cc(N(CC(=O)NCCSc2ccccn2)S(=O)(=O)c2ccccc2)c1	nt	5.7	-0.986	4.8	8.9
CCOC(=O)c1c(C)nc2sc(C(=O)Nc3ccccc3)c(N)c2c1-c1ccc(OC)cc1	-1.08	5.1	-0.463	-157.1	96.6*
CCCC(=O)NC(c1ccco1)c1c(O)ccc2ccccc12 (stereo not drawn)	nt	-9.2	nt	-30.4	56.7*
CC(NC(=S)Nc1ccc(F)cc1)C(c1cccs1)N1CCOCC1 (stereo not drawn)	nt	10.0	-0.196	15.3	7.7
O=C(Nc1ccc(F)cc1)c1nc[nH]c1C(=O)Nc1ccc([N+](=O)[O-])cc1	nt	10.5	0.956	4.0	91.9*
CCC(=O)Nc1ccc(Oc2ccc(NC(=O)CC)c(NC(=O)CC)c2)cc1	0.000177	-20.2	-0.228	-40.0	-3.7
CCc1ccc(NC(=S)NC2CC3CCCC(C2)N3Cc2ccccc2)cc1 (stereo not drawn)	-1.58	43.2	1.71	35.8	95.5*
COc1ccc(C)cc1S(=O)(=O)N(CC(=O)Nc1cccc([N+](=O)[O-])c1)c1cc(C)cc(C)c1	nt	-0.6	nt	24.2	-7.0
SMILES	ROMK primary	WT yeast gro inh	KCC2 mod	Calpain2 inh	Lmaj promast
CC(Cl)C(=O)NNc1cccc(Cl)n1 (stereo not drawn)	nt	58.3*	0.52	-5.3	-8.1
COc1cc2[nH]c(=O)n(C3CCCCC3)c(=O)c2cc1OC	nt	28.9	-0.471	-3.7	50.2*
COc1cccc(-c2nc(-c3ccccn3)no2)c1	nt	79.4*	-0.74	10.2	11.9
CN1CCN(S(=O)(=O)c2cccc(C(=O)Nc3sc4c(c3-c3nc5ccccc5[nH]3)CCCC4)c2)CC1	nt	4.5	0.471	-63.7	98.1*
Cc1ccc(Nc2nc(=O)c3cc([N+](=O)[O-])ccc3s2)cc1	nt	nt	2.5	14.8	nt
Cc1onc(-c2c(F)cccc2Cl)c1C(=O)N1CCN(c2ncccn2)CC1	0.236	-1.4	-0.215	-26.3	-6.8
C=CCn1c(CSCc2ccc(C)cc2)nnc1SCC(=O)NCc1ccccc1	-1.91	-4.8	-0.936	-13.0	-4.9
COc1ccc(NC(=O)c2cc(S(=O)(=O)N3CCOCC3)cs2)cc1	0.0225	-16.4	0.833	-18.0	-3.0
CC1CCC2(CC1)NC(=O)c1ccccc1O2 (stereo not drawn)	0.664	-1.9	nt	-11.3	1.5
COc1cccc(C(O)c2cnc(C(C)C)n2C)c1 (stereo not drawn)	nt	nt	0.468	-20.0	nt
Cc1cccc2c(C(=O)N3CCN(C(=O)c4ccco4)CC3)cc(-c3cccc(Br)c3)nc12	0.931	81.3*	-0.177	-83.4	29.9
Cc1ccc(/C=C/C(=O)Nc2nnc(C)s2)o1	1.07	-13.9	-1.02	-2.2	54.6*
Cc1cccc(C(=O)NC(=S)Nc2ccc(Cc3ccncc3)cc2)c1	-1.57	60.6*	0.525	9.3	44.7
CCOc1ccc2ccccc2c1CNc1nnnn1C	1.08	17.5	0.538	21.7	-3.7
